# Measurements: publication PMC7862700, “An all-to-all approach to the identification of sequence-specific readers for epigenetic DNA modifications on cytosine”
# Legend:
# Assay in all cases: DAPPL (digital affinity profiling via proximity ligation, sequencing); 10 mM Tris-HCl pH 7.5, 50 mM NaCl, 1 mM DTT, 4% glycerol, room temperature, 30 min; GST-TFs on glutathione beads, 16-mer random dsDNA library, 0.1% formaldehyde crosslink after washing; high values mean tight binding
# FLI1 = target: T1, FLI1 (Homo sapiens, UniProt Q01543 1-452); details: protein: recombinant; tags: N-terminal GST; dsDNA, one strand shown
# T1 sequence: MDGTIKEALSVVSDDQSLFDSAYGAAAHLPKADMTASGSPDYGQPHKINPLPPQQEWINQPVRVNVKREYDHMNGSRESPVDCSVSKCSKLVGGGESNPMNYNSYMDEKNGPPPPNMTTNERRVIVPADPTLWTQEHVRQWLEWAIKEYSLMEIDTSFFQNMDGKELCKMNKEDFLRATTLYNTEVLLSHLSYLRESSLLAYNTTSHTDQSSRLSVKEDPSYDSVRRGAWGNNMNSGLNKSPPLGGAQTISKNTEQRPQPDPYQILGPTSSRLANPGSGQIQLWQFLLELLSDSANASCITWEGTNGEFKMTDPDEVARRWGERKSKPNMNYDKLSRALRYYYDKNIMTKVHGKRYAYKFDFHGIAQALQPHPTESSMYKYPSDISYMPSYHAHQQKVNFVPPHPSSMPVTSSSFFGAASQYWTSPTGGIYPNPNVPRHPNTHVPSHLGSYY
# How it was run: (§1)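 Binding signal is each hexamer's read frequency for a factor divided by its frequency in the tag-only sample. The factors were GST-fused human transcription factors from yeast, captured on glutathione beads, DNA-barcoded and pooled with that sample. Pools were incubated with 200 nmole of a random double-stranded 16-mer DNA library in Tris/NaCl/DTT/glycerol buffer at room temperature for 30 min, then washed, crosslinked with 0.1% formaldehyde, proximity-ligated with BsaI/T4 ligase (1 h, 37 °C), PCR-amplified and sequenced on an Illumina NextSeq500.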
# ELK1 = target: T2, ELK1 (Homo sapiens, UniProt P19419 1-428); details: protein: recombinant; tags: N-terminal GST; dsDNA, one strand shown
# T2 sequence: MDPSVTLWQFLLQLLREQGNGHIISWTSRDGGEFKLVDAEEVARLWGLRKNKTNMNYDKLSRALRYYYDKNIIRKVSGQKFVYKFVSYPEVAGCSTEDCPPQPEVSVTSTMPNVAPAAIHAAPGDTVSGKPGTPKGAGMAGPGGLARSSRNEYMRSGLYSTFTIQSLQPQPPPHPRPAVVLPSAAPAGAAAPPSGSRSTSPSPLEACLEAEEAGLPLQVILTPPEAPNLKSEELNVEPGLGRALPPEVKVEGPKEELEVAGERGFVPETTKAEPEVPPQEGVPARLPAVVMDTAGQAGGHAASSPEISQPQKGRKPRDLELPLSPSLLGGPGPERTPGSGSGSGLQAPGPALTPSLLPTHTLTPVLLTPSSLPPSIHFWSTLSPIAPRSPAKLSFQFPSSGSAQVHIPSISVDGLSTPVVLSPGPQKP
# How it was run: as §1
# GABPA = target: T3, GABPA (Homo sapiens, UniProt Q06546 1-454); details: protein: recombinant; tags: N-terminal GST; dsDNA, one strand shown
# T3 sequence: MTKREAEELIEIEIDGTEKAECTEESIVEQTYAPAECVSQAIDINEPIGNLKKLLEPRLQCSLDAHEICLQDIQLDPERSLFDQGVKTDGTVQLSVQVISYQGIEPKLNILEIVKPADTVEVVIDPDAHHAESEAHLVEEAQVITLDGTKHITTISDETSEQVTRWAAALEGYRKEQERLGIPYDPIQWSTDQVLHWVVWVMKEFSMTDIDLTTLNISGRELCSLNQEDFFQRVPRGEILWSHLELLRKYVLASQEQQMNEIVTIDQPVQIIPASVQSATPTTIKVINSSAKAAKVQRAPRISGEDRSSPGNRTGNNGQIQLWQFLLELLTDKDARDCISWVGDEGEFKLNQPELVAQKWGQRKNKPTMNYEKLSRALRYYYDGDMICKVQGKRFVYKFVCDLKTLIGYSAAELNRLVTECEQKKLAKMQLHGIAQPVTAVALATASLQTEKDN
# How it was run: as §1
# ERG = target: T4, ERG (Homo sapiens, UniProt P11308 1-479); details: protein: recombinant; tags: N-terminal GST; dsDNA, one strand shown
# T4 sequence: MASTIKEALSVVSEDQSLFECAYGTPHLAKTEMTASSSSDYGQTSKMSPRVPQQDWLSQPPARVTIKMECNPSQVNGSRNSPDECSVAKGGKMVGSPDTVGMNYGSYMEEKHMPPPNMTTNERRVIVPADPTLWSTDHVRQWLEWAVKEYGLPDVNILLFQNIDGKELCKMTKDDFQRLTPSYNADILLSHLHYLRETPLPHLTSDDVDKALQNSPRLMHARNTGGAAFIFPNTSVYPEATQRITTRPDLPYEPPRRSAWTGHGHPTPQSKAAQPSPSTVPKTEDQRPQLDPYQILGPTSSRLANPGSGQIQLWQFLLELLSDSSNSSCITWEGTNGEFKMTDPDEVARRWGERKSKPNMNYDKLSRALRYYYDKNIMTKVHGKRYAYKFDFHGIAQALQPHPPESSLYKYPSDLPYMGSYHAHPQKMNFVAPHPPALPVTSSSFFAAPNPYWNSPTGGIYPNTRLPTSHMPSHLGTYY
# How it was run: as §1
# ELF1 = ELF1 (Homo sapiens, UniProt P32519 1-619); details: protein: recombinant; tags: N-terminal GST; dsDNA, one strand shown
# How it was run: as §1
# EHF = target: T5, EHF (Homo sapiens, UniProt Q9NZC4 1-300); details: protein: recombinant; tags: N-terminal GST; dsDNA, one strand shown
# T5 sequence: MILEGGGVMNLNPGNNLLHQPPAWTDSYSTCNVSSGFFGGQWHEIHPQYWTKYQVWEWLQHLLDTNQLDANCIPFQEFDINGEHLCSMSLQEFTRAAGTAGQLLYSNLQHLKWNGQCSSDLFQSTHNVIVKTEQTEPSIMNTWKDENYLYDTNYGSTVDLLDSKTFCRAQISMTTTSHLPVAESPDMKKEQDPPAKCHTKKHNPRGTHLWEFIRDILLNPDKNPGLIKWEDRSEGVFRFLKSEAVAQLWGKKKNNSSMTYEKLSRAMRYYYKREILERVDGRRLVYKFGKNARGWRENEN
# How it was run: as §1
# SPI1 = SPI1 (Homo sapiens, UniProt P17947 1-270); details: protein: recombinant; tags: N-terminal GST; dsDNA, one strand shown
# How it was run: as §1
# SPIB = SPIB (Homo sapiens, UniProt Q01892 1-262); details: protein: recombinant; tags: N-terminal GST; dsDNA, one strand shown
# How it was run: as §1
# ELK3 = target: T6, ELK3 (Homo sapiens, UniProt P41970 1-407); details: protein: recombinant; tags: N-terminal GST; dsDNA, one strand shown
# T6 sequence: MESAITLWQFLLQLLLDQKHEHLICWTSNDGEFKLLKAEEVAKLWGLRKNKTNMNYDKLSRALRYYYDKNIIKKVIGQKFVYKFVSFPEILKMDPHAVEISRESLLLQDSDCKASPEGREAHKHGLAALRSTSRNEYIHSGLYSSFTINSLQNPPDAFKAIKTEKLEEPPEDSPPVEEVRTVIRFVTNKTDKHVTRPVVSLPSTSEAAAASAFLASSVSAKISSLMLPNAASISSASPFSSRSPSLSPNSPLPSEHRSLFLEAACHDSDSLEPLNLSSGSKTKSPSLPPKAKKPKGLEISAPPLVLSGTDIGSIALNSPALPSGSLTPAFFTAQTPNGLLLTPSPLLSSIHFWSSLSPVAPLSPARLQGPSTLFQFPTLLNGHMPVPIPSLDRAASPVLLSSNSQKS
# How it was run: as §1
# FEV = target: T7, FEV (Homo sapiens, UniProt Q99581 1-238); details: protein: recombinant; tags: N-terminal GST; dsDNA, one strand shown
# T7 sequence: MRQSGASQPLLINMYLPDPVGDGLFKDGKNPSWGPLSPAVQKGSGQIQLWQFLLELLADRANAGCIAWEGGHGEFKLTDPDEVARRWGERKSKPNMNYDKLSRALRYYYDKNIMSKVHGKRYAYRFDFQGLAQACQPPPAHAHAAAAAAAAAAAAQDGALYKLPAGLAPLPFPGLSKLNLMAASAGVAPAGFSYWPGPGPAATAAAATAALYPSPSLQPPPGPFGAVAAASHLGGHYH
# How it was run: as §1
# ETV5 = ETV5 (Homo sapiens, UniProt P41161 1-510); details: protein: recombinant; tags: N-terminal GST; dsDNA, one strand shown
# How it was run: as §1
# HSF1 = HSF1 (Homo sapiens, UniProt Q00613 1-529); details: protein: recombinant; tags: N-terminal GST; chain copies: 3; dsDNA, one strand shown
# How it was run: as §1
# SPIC = target: T8, SPIC (Homo sapiens, UniProt Q8N5J4 1-248); details: protein: recombinant; tags: N-terminal GST; dsDNA, one strand shown
# T8 sequence: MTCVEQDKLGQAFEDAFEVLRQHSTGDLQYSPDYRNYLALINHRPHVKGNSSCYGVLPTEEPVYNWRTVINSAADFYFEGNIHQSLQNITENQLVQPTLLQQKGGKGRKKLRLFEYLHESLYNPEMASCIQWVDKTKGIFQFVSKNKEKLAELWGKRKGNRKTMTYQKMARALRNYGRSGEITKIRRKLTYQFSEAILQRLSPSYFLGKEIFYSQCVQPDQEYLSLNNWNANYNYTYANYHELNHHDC
# How it was run: as §1
# ELF4 = ELF4 (Homo sapiens, UniProt Q99607 1-663); details: protein: recombinant; tags: N-terminal GST; dsDNA, one strand shown
# How it was run: as §1
# ELK4 = target: T9, ELK4 (Homo sapiens, UniProt P28324-2 1-405); details: protein: recombinant; tags: N-terminal GST; dsDNA, one strand shown
# T9 sequence: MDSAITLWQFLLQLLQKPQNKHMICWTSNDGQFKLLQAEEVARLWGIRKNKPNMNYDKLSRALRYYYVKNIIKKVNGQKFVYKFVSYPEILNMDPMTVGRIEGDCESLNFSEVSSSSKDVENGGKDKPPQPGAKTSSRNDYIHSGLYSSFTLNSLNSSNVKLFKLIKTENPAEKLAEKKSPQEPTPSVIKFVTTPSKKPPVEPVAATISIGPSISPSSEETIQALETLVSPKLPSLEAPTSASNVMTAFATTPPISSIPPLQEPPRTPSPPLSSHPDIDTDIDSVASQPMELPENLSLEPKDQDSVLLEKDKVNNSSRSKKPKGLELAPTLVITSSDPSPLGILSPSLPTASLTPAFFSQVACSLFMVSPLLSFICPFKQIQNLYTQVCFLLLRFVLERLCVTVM
# How it was run: as §1
# ETV2 = target: T10, ETV2 (Homo sapiens, UniProt O00321 1-342); details: protein: recombinant; tags: N-terminal GST; dsDNA, one strand shown
# T10 sequence: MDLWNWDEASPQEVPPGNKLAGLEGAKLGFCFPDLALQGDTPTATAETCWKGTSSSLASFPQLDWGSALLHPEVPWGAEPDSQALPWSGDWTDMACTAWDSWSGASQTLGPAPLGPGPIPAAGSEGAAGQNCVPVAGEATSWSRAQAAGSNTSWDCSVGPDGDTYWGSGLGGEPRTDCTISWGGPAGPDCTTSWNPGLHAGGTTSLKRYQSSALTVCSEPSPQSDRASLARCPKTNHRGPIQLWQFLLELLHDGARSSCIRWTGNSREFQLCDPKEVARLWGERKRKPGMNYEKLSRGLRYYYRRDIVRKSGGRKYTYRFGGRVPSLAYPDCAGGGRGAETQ
# How it was run: as §1
# ELF3 = target: T11, ELF3 (Homo sapiens, UniProt P78545 1-371); details: protein: recombinant; tags: N-terminal GST; dsDNA, one strand shown
# T11 sequence: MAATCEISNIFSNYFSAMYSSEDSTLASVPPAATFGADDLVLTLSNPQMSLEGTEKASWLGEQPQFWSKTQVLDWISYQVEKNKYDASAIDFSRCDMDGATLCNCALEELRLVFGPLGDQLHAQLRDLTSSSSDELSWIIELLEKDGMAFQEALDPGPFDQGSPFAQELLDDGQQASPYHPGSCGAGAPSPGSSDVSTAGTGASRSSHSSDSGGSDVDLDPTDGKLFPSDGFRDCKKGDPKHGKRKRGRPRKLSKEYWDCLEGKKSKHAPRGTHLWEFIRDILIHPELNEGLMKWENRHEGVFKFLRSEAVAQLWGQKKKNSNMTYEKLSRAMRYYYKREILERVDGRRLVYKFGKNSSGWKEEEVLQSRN
# How it was run: as §1
# CRX = CRX (Homo sapiens, UniProt O43186 1-299); details: protein: recombinant; tags: N-terminal GST; dsDNA, one strand shown
# How it was run: as §1
# ETV1 = ETV1 (Homo sapiens, UniProt P50549 1-477); details: protein: recombinant; tags: N-terminal GST; dsDNA, one strand shown
# How it was run: as §1
# CRX, sequence (O43186 whole entry): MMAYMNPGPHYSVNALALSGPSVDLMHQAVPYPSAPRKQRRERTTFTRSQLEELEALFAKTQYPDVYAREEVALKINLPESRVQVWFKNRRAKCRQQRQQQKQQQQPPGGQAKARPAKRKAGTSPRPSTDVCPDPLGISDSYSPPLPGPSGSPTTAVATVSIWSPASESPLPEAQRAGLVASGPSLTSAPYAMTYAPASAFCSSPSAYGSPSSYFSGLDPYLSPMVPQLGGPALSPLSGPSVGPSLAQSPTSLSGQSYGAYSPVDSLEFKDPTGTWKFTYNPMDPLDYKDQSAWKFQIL
# HSF1, sequence (Q00613 whole entry): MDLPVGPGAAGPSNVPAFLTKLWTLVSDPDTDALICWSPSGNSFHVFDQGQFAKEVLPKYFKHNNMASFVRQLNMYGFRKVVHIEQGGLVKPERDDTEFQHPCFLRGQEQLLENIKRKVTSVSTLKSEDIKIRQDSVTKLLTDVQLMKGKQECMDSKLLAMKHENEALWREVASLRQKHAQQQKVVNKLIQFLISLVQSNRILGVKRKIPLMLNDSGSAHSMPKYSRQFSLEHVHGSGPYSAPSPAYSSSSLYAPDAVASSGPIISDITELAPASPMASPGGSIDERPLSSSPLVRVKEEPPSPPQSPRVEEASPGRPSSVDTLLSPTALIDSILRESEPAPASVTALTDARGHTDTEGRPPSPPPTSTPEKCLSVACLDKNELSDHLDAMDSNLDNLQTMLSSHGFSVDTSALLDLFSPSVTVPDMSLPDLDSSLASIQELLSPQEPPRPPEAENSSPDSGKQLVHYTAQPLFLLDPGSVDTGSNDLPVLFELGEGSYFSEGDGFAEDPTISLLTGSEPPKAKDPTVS
# ELF4, sequence (Q99607 whole entry): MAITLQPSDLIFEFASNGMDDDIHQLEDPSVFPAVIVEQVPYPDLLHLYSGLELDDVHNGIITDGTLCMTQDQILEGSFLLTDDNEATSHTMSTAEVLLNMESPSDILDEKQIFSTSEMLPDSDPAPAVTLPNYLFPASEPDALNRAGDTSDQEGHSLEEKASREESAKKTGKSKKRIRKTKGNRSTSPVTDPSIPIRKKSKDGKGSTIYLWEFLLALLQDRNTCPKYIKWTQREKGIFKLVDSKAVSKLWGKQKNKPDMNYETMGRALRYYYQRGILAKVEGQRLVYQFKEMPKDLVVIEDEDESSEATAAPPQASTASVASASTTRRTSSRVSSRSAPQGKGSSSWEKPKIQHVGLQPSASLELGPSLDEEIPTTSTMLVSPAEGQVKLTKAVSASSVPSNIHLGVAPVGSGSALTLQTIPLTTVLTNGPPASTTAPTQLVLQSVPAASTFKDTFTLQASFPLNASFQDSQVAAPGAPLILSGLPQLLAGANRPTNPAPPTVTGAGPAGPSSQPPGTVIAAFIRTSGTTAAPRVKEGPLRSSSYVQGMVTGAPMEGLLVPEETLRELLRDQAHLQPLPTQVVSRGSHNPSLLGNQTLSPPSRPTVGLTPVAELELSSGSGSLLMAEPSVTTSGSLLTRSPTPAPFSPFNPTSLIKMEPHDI
# ELF1, sequence (P32519 whole entry): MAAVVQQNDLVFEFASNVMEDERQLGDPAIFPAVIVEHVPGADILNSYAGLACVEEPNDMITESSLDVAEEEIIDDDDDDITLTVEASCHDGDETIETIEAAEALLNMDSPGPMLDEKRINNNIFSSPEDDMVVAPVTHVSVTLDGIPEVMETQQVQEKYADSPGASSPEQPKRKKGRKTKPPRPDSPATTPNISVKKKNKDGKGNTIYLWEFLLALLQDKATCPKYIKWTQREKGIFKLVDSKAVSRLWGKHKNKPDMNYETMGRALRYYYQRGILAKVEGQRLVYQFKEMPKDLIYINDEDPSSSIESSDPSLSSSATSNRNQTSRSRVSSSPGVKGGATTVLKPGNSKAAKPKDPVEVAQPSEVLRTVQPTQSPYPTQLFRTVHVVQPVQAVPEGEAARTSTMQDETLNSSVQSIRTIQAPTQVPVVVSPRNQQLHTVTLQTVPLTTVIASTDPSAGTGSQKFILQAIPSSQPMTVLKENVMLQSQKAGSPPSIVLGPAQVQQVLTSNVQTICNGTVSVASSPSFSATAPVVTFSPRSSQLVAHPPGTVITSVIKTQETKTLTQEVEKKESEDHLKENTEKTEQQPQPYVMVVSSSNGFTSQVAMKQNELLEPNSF
# ETV5, sequence (P41161 whole entry): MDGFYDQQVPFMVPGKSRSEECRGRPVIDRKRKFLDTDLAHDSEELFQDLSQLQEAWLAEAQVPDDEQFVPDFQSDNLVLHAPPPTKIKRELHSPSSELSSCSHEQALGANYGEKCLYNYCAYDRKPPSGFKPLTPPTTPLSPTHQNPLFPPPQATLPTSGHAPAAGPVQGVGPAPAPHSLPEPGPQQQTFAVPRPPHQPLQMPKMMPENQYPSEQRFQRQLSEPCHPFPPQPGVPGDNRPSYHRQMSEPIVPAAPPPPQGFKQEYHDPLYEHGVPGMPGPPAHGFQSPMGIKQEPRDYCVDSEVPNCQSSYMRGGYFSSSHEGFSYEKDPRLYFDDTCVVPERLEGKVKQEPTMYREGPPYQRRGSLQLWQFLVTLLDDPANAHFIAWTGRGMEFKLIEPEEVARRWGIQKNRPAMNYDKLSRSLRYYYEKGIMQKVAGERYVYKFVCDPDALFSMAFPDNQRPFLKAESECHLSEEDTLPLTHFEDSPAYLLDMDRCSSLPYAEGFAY
# ETV1, sequence (P50549 whole entry): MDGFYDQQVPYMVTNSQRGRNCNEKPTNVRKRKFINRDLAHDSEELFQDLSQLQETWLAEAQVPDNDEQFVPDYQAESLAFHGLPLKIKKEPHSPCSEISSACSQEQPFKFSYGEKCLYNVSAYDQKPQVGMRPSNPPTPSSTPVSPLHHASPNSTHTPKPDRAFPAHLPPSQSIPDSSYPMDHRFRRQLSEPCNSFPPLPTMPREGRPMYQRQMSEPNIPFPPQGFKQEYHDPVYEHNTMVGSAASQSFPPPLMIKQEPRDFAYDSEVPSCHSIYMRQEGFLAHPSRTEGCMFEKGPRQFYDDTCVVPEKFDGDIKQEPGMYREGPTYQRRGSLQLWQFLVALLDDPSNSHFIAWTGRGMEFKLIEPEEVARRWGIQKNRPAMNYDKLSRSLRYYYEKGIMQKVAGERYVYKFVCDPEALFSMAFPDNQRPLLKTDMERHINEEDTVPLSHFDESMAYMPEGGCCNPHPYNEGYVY
# SPIB, sequence (Q01892 whole entry): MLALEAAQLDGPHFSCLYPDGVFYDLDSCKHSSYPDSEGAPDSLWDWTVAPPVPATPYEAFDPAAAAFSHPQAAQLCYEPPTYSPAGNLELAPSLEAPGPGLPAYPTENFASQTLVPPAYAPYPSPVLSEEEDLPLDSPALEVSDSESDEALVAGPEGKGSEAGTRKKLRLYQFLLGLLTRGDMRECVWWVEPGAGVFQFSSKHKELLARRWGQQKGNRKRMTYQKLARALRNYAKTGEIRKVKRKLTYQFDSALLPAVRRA
sequence,measurement,setting,value
TCGTTC,binding signal,FLI1,"1.17 fold enrichment (6-mer frequency, TF over GST control)"
same,binding signal,ELK1,"1.15 fold enrichment (6-mer frequency, TF over GST control)"
same,binding signal,GABPA,"1.33 fold enrichment (6-mer frequency, TF over GST control)"
same,binding signal,ERG,"1.27 fold enrichment (6-mer frequency, TF over GST control)"
same,binding signal,ELF1,"1.15 fold enrichment (6-mer frequency, TF over GST control)"
same,binding signal,EHF,"1.23 fold enrichment (6-mer frequency, TF over GST control)"
same,binding signal,SPI1,"1.17 fold enrichment (6-mer frequency, TF over GST control)"
same,binding signal,SPIB,"1.23 fold enrichment (6-mer frequency, TF over GST control)"
same,binding signal,ELK3,"1.23 fold enrichment (6-mer frequency, TF over GST control)"
same,binding signal,FEV,"1.23 fold enrichment (6-mer frequency, TF over GST control)"
same,binding signal,ETV5,"1.29 fold enrichment (6-mer frequency, TF over GST control)"
same,binding signal,HSF1,"1.39 fold enrichment (6-mer frequency, TF over GST control)"
same,binding signal,SPIC,"1.23 fold enrichment (6-mer frequency, TF over GST control)"
same,binding signal,ELF4,"1.31 fold enrichment (6-mer frequency, TF over GST control)"
same,binding signal,ELK4,"1.39 fold enrichment (6-mer frequency, TF over GST control)"
same,binding signal,ETV2,"1.37 fold enrichment (6-mer frequency, TF over GST control)"
same,binding signal,ELF3,"1.15 fold enrichment (6-mer frequency, TF over GST control)"
same,binding signal,CRX,"1.04 fold enrichment (6-mer frequency, TF over GST control)"
same,binding signal,ETV1,"1.2 fold enrichment (6-mer frequency, TF over GST control)"
